# TEAD-YAP inh – TEAD-YAP interaction inhibition. HEK-TIYL cells, TEAD-Gal4/YAP UAS-luciferase luminescence. inhibition, % at 9.12 µM. hit rate 1.4% among 640,000. AID 1259422; in the data active = inhibition above about 32%
# MITF inh – human MITF inhibition, primary screen. inhibition, % at 2.6 µM. hit rate 0.91% among 650,000. AlphaScreen MITF homodimerization, bead proximity signal; in the data active = inhibition above about 50%
# FBW7 act – activators of human E3 ligase FBW7. Q969H0. AlphaScreen FBW7–phospho-cyclin E peptide binding, activator screen. normalized activity (activation), % at 26.1 µM. hit rate 0.13% among 650,000. AID 1259310; in the data active = normalized activity above about 1.9%;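 also: purified mutant Fbw7 with reduced substrate affinity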
# GPR151 ag – activates the human receptor GPR151 | activation, % at 11.2 µM | hit rate 1% among 650,000 | Q8TDV0 | AID 1508602 | PathHunter beta-arrestin GPR151 cells, luminescence; in the data active = activation above about 4.9%
# Target sequence (Q8TDV0 whole entry, looked up): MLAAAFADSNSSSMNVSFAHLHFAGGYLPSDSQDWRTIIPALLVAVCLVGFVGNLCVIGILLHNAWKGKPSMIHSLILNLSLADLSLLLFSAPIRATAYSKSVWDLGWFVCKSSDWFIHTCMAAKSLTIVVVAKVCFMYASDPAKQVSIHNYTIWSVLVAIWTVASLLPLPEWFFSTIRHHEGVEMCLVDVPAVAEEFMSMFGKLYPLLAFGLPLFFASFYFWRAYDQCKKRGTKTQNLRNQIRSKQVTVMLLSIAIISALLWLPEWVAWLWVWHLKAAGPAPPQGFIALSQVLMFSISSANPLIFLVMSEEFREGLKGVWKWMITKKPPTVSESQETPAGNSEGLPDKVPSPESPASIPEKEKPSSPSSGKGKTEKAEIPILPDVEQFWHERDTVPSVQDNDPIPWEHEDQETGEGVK
# Hits are given with their value; – = inactive. An excerpt weighted towards active compounds, which were near 3.5% of everything screened.
SMILES,TEAD-YAP inh,MITF inh,FBW7 act,GPR151 ag
CC(C)CCC1(C2CCN(C(=O)C(C)(C)C)CC2)NC(=O)N(CCN(C)C)C1=O (stereo unspecified),–,–,–,–
COc1cc(C2C(C#N)=C(N)Oc3c2ccc2ccccc32)cc(Cl)c1O (stereo unspecified),64,–,–,–
CCc1ccc(C2CC(=O)NC(SCC(=O)OC(C)C)=C2C#N)cc1 (stereo unspecified),–,–,–,–
Clc1ccc(-c2cn3c4ccccc4nc3n2CCCNC2CCCCC2)cc1,–,–,3.1,–
CCOC(=O)c1c(-c2ccc(Br)cc2)csc1NC(=O)c1ccc2cc(OC)ccc2c1,–,–,–,–
O=C(Nc1onc2c1CCC2)c1ccc2ccccc2c1,–,–,–,–
COc1cc(CN2CCCCC2)c([N+](=O)[O-])cc1OC,–,–,–,–
Oc1cccc2ccc(/C=C/c3ccc4c(c3)OCO4)nc12,80,–,–,–
CCOC(=O)c1ccccc1OC(=O)CSc1ccccc1[N+](=O)[O-],–,–,–,–
CN(Cc1n[nH]c2c1CCCC2)C(=O)CCC1(Cc2ccc3c(c2)OCO3)CCC(=O)N1 (stereo unspecified),–,–,–,–
CCOC(=O)c1c(C)c(C(=O)NCCc2ccc(OC)c(OC)c2)c(C)n1C,–,–,–,–
O=C(NNc1ncnc2c1cnn2-c1ccc(F)cc1)c1cccs1,–,–,–,–
CCOC(=O)c1c(NC(=O)c2ccco2)sc(C(=O)N(C)C)c1C,–,–,–,–
Cc1ccc(OCC(=O)N/N=C/c2c(C)n(C)c3ccccc23)cc1,–,–,–,–
CCOc1ccc(NCc2ccc(O)c3ncccc23)cc1,–,62,–,–
COc1cc(S(=O)(=O)N(Cc2ccccc2F)C2CCCC2)ccc1-n1cnnn1,66.6,–,–,–
c1ccc(CNc2nc(Nc3cccnc3)nc3nc[nH]c23)cc1,–,–,–,–
CN(C)c1ccc(/C=N/c2nnc(NC(=O)c3ccccc3Br)s2)cc1,–,–,–,–
Cc1ccc(C(=O)NCCn2cc(SCC(=O)NCC3CCCO3)c3ccccc32)cc1C (stereo unspecified),33,–,–,–
CC(C)Nc1ncnc2c1cnn2-c1ccc(Cl)cc1,56.4,–,–,–
CC(=O)C1=C(O)C(=O)N(CCC(=O)O)C1c1ccc(F)cc1 (stereo unspecified),–,–,–,–
Cc1cc(N2CCCC2)c(C)cc1/C=C\[N+](=O)[O-],54,–,–,–
O=C1CCCN1C(=S)C(=S)N1CCCC1=O,99,–,–,–
O=C(CSc1nc2ccccc2[nH]1)C1CC1,–,–,–,–
COc1ccc(Cl)cc1NC(=O)Cc1c(C(=O)O)[nH]c2ccccc12,–,–,–,–
SMILES,TEAD-YAP inh,MITF inh,FBW7 act,GPR151 ag
CNC(=O)/C(C#N)=C/c1c(Oc2ccccc2C)nc2c(C)cccn2c1=O,46.6,–,–,–
c1cncc(CNc2ccn3ncc(-c4cccc5ccccc45)c3n2)c1,–,–,–,–
Cc1cc(C(=O)CSc2nc3ccccc3[nH]2)c(C)n1CC1CCCO1 (stereo unspecified),40,–,–,–
C/C(=N\NC(=O)c1cc(C)nc2ccccc12)c1ccco1,44.7,–,–,–
CCCCc1ccc(NC(=O)c2ccc(N(C)S(C)(=O)=O)cc2)cc1,34.9,–,–,–
Cc1ccc(NC(=O)CCN2C(=O)C3C4C=CC(C4)C3C2=O)cc1F (stereo unspecified),–,–,–,–
CC(=O)NC(c1ccc(C(C)C)cc1)c1cc([N+](=O)[O-])c2cccnc2c1O (stereo unspecified),–,–,–,–
COC(=O)c1ccccc1N=C/C(C(=O)C(F)(F)F)=C(\O)c1cccs1,–,–,–,–
COCc1c(C(=O)N/N=C(\C)c2ccc(Cl)c(Cl)c2)nnn1-c1nonc1N,–,–,–,–
c1ccc(Cn2nnc3c(NC45CC6CC(CC(C6)C4)C5)ncnc32)cc1,–,–,–,–
COC(=O)C1=C(C)NC2=C(C(=O)CC(c3ccccc3)C2)C1c1ccc(O)c([N+](=O)[O-])c1 (stereo unspecified),–,–,–,–
COc1ccccc1N1CCN(c2nnnn2-c2ccccc2)CC1,36.8,–,–,–
COc1ccnc(N2CCC(Oc3ccc(-c4ccc(N(C)C)nc4)cc3)CC2)n1,61,–,–,–
CCCc1ccc(Oc2cn[nH]c2-c2ccc(O)cc2O)cc1,65,–,–,–
O=C(N/N=C\c1cc(Br)ccc1O)c1ccccn1,–,58,–,–
COC(=O)c1ccc2c(=O)n(CC3CCCO3)c(SCC(=O)Nc3ccc(C)cc3)nc2c1 (stereo unspecified),–,–,–,–
CC(=O)NC(=O)c1cc2ccccc2oc1=Nc1ccc(C)cc1,35,–,–,–
CC(C)CNS(=O)(=O)c1ccc(CCC(=O)N2CCN(c3ccc(F)cc3)CC2)cc1,40,–,–,–
CCOC(=O)c1c(C)oc2ccc(NS(=O)(=O)c3ccc(C)cc3)cc12,34,–,–,–
COc1ccc2ccccc2c1/C=C1\SC(=S)NC1=O,–,–,–,–
CC1CN(C(=O)c2cccs2)CC(C)O1 (stereo unspecified),–,–,–,–
O=C(O)C(NS(=O)(=O)c1ccc([N+](=O)[O-])cc1)c1ccccc1 (stereo unspecified),–,–,–,–
CCN(CC)CCn1c2ccccc2c2cnc(N)c(C#N)c21,81.1,–,–,–
COc1ccc(S(=O)(=O)Nc2ccc(C)cn2)cc1,–,–,2.5,–
COc1ccc2c(c1)sc1nc(-c3cc4ccccc4oc3=O)cn12,84,–,–,–
SMILES,TEAD-YAP inh,MITF inh,FBW7 act,GPR151 ag
COc1cccc(CNCc2cc(OC)c(OC)c(OC)c2)c1OC,–,–,–,–
CN1/C(=C/C(=C/c2sc3ccccc3[n+]2C)C2CCC2)Sc2ccccc21,72,–,–,–
COc1cc(N)cc2sc(NC(C)=O)nc12,–,–,–,–
O=C(CSc1ccccc1)N1CCN(c2nc3ccccc3s2)CC1,37.5,–,–,–
Cn1c(C2COc3ccccc3O2)nc2ccc(-c3ncnc4[nH]ccc34)cc21 (stereo unspecified),–,–,2.8,–
CN=c1scc(-c2ccccc2Br)n1/N=C/c1ccc(O)cc1O,96,–,–,–
O=C1Nc2ccccc2N(O)N1c1ccc(S(=O)(=O)NCc2ccccn2)cc1,–,–,–,–
Oc1cccc(-c2cnc3c(Nc4ccccc4)nccn23)c1,–,–,–,–
COc1cccc2cc(-c3csc(NC(C)=O)n3)c(=O)oc12,–,–,–,–
CCOc1ccc(/C=N/NC(=O)/C(=C/c2ccccc2O)NC(=O)c2ccccc2)cc1,88,–,–,–
COc1c(C)cc(C(=O)C2CCCN(S(=O)(=O)c3cccs3)C2)cc1C (stereo unspecified),51.7,–,–,–
CCC(C)NC(=O)c1ccc(Cl)cc1Cl (stereo unspecified),–,–,–,–
CCOCCOc1cccc(C(=O)Nc2ccc3ccccc3c2)c1,39,–,–,–
COc1cc2nc(Nc3nc4ccccc4n3C)nc(NC3CC3)c2cc1OC,–,–,3.6,–
COc1cccc(NC(=O)CNS(=O)(=O)c2ccc(C)cc2)c1,–,–,–,–
COc1ccc(CC(=O)Nc2cc(Nc3ccccc3-c3ncco3)c(C(F)(F)F)cn2)cc1,54,–,–,–
